{
  "source": "PubChem BioAssay AID1851",
  "about": "(National Center for Advancing Translational Sciences (NCATS), 2009)",
  "note": "“And” between values parts separate entries of the source, which are not always exact repeats. Equal values may be shown once. About 2,600 (16%) of roughly 16,000 compounds were called active. Inconclusive results (about 20%) are left out. Calls follow the shape of the dose curve; as a rule, active = well fitted curve in the direction sought with a large enough effect; inconclusive = small, poorly fitted or top-dose-only effect, or effect the other way; inactive = no such curve, though single readings can be large or run the other way. Not all results are given here. % is scaled to controls: 0 for no effect and ±100 for the full control effect.",
  "data": [
    {"molecular_target": "Cytochrome P450 2D6 (Homo sapiens) (UniProt P10635)", "sequence (P10635 whole entry, looked up)": "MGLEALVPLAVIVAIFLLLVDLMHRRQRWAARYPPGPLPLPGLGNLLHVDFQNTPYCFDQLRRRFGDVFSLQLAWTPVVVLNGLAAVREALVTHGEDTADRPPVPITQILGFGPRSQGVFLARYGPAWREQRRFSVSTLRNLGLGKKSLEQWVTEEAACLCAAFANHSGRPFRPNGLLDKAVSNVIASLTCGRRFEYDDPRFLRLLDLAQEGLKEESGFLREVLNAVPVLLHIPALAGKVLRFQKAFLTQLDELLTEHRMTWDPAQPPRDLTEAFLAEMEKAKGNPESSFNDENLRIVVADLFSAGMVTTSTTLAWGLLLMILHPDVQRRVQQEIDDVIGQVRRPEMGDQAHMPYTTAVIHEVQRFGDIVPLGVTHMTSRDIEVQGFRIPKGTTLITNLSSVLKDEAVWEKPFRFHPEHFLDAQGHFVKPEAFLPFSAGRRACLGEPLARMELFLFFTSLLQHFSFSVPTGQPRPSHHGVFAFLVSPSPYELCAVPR", "assay": "Cytochrome panel assay with activity outcomes", "conditions": "recombinant CYP, pro-luciferin dealkylation, luminescence, p450-cyp2d6; series mostly up to 57.1 µM", "values": [
      {"compound": "Cc1cccc(-c2noc(-c3cc4ccccc4oc3=O)n2)c1", "AC50": "inactive"},
      {"compound": "CC(C)CC(C(=O)OCC(=O)Nc1ncc(Cl)cc1Cl)N1C(=O)c2ccccc2C1=O", "note": "(stereo unspecified)", "AC50": "25100 nM (active)"},
      {"compound": "CCCc1cc(=O)oc2c(CN3CCOCC3)c(O)ccc12", "AC50": "2240 nM (active)"},
      {"compound": "NC(=S)c1ccc[n+]([C@@H]2O[C@@H](COP(=O)([O-])OP(=O)(O)OC[C@@H]3O[C@@H](n4cnc5c(N)ncnc54)[C@@H](OP(=O)(O)O)[C@H]3O)[C@@H](O)[C@H]2O)c1", "AC50": "inactive"},
      {"compound": "CN(C/C=C\\c1ccccc1)Cc1cccc2ccccc12", "AC50": "251 nM (active)"},
      {"compound": "CSc1nc(N)c2ncn([C@@H]3O[C@@H](COP(=O)(O)OP(=O)(O)O)[C@@H](O)[C@H]3O)c2n1", "AC50": "inactive"},
      {"compound": "CCCCC1CC(/C(C)=N/NC(N)=O)OC1=O", "note": "(stereo unspecified)", "AC50": "inactive"},
      {"compound": "N=C(N)[C@H](N=Nc1ccccc1)C(N)=O", "activity, negative = inhibition": "4.09% [at 11.4 µM] (inactive)"},
      {"compound": "C#CCCCO/N=C1/[C@H]2O[C@@H]2[C@@H](O)[C@H]2[C@H]1CCn1c(=O)n(Cc3cc4c(cc3Cl)OCO4)c(=O)n12", "activity, negative = inhibition": "-0.473% [at 11.4 µM] (inactive)"},
      {"compound": "CC(C)[C@@H]1NC(=O)[C@H](CCCCN)NC(=O)[C@H](Cc2c[nH]c3ccccc23)NC(=O)[C@H](Cc2ccc(O)cc2)NC(=O)[C@H](C)N(C)C(=O)[C@H](Cc2ccccc2)NC1=O", "AC50": "inactive"},
      {"compound": "NC(=O)CN1CCOCCOCCOCCOCCOCC1", "AC50": "inactive"},
      {"compound": "CCOC(=O)C(CC)(CC)C(=O)/C=C/c1ccc(Br)cc1", "AC50": "inactive"},
      {"compound": "CCOC(=O)c1nc2sc(C)c(C)c2c(=O)[nH]1", "AC50": "inactive"},
      {"compound": "O=c1c(-c2cc(F)cc(F)c2)nc2cnc(N3CCOCC3)nc2n1C[C@H]1CCCO1", "AC50": "inactive"},
      {"compound": "C[C@@H]1[C@H]2CC[C@@H]3[C@@H]4CC=C5C[C@@H](N(C)C)CC[C@]5(C)[C@@H]4CC[C@@]32CN1C", "activity, negative = inhibition": "-2.4% [at 25.6 µM] (inactive)"},
      {"compound": "O=C(NNC(=S)NCc1ccco1)c1ccc(Cl)s1", "AC50": "inactive"},
      {"compound": "O=C1OC(OC2CCCCC2)(c2ccccc2)c2ccccc21", "note": "(stereo unspecified)", "AC50": "inactive"},
      {"compound": "CN(Cc1cccc2ccccc12)Cc1cccc2ccccc12", "AC50": "398 nM (active)"},
      {"compound": "O=S(=O)(c1ccccc1)N1CCC[C@@]2(CCN(c3cccc(-c4ccccc4)c3)C2)C1", "AC50": "inactive"},
      {"compound": "c1ccc(C(c2ccccc2)N2CC3(CCNCC3)C2)cc1", "AC50": "2510 nM (active)"},
      {"compound": "CC(=O)N(O)CCCCCNC(=O)CCC(=O)N(O)CCCCCNC(=O)CCC(=O)N(O)CCCCCN", "AC50": "inactive"},
      {"compound": "CCOC(=O)c1c(O)[nH]c(=O)c(CC)c1C", "activity, negative = inhibition": "-17.9% [at 11.4 µM] (inactive)"},
      {"compound": "CC(C)c1ccc(CN(C(=O)C2COc3ccccc3O2)C2CCS(=O)(=O)C2)cc1", "note": "(stereo unspecified)", "AC50": "14100 nM (active)"},
      {"compound": "COc1cccc(-c2cc(C(=O)N/N=C/c3ccc(OC)c(COC(C)=O)c3)c3ccccc3n2)c1", "AC50": "inactive"},
      {"compound": "Cc1ccccc1Oc1ncnc2sccc12", "AC50": "inactive"},
      {"compound": "CC(=O)N(CC(O)CN(C(C)=O)c1c(I)c(C(=O)NC[C@@H](O)CO)c(I)c(C(=O)NC[C@@H](O)CO)c1I)c1c(I)c(C(=O)NC[C@@H](O)CO)c(I)c(C(=O)NC[C@@H](O)CO)c1I", "AC50": "inactive"},
      {"compound": "CCCNS(=O)(=O)c1ccc(OCC(=O)OC)cc1", "AC50": "inactive"},
      {"compound": "Cc1ccc(N=Cc2nc(/C=C/c3cccc([N+](=O)[O-])c3)oc2O)cc1", "AC50": "inactive"},
      {"compound": "N#CCCn1c(=O)c(CCc2ccccc2)nc2cnc(OCc3ccccc3)nc21", "AC50": "inactive"},
      {"compound": "O=c1oc2c(CN3CCOCC3)c(O)ccc2c2ccccc12", "AC50": "2000 nM (active)"},
      {"compound": "Cc1cc(C)cc(NC(=O)N2CCCC2C(=O)Nc2ccc(-n3cnnn3)c(C)c2)c1", "note": "(stereo unspecified)", "AC50": "inactive"},
      {"compound": "O=C(CSc1ccccc1C(=O)O)NCc1ccco1", "AC50": "inactive"},
      {"compound": "c1ccc(C(c2ccccc2)N2CC[C@@]3(CCCNC3)C2)cc1", "AC50": "15800 nM (active)"},
      {"compound": "CN1CCc2[nH]nc(-c3n[nH]c4c3CN(C)CC4)c2C1", "activity, negative = inhibition": "11.7% [at 11.4 µM] (inactive)"},
      {"compound": "N=c1nc(N2CCCCC2)cc(N)n1O", "AC50": "inactive"},
      {"compound": "COCCn1c(Cc2ccccc2)nnc1SCc1nc2ccccc2c(=O)[nH]1", "AC50": "inactive"},
      {"compound": "CCc1c(O)nc2sc3ccccc3n2c1=O", "AC50": "inactive"},
      {"compound": "Cc1ccc(NC(=O)c2ccccc2C(=O)O)cc1C", "activity, negative = inhibition": "-8.28% [at 11.4 µM] (inactive)"},
      {"compound": "CCOC(=O)N1CCC(NC(=O)CCC(=O)N2CCOc3ccccc32)CC1", "AC50": "inactive"},
      {"compound": "Cc1ccccc1Oc1ncnc2oc(-c3ccccc3)cc12", "AC50": "inactive"},
      {"compound": "Cc1cc(C)c(NC(=O)NC(=O)c2ccc(F)cc2)c(C)n1", "AC50": "inactive"},
      {"compound": "O=C(O)[C@H]([C@H]1NCCS1)N1Cc2ccccc2C1", "activity, negative = inhibition": "5.75% [at 11.4 µM] (inactive)"},
      {"compound": "CC(=O)NC(CCS(C)(=O)=O)C(=O)Nc1c(F)cccc1F", "note": "(stereo unspecified)", "AC50": "inactive"},
      {"compound": "COC(=O)C/C=C\\[C@@H](C)[C@@H](/C=N\\O[C@@H](C)CN1CCCCc2nc(C)c(C)cc21)NS(=O)(=O)c1ccc(C)cc1", "activity, negative = inhibition": "2.33% [at 11.4 µM] (inactive)"},
      {"compound": "N[C@H](C(=O)O)c1cc(O)cc(O)c1", "AC50": "inactive"},
      {"compound": "C[C@H](O/N=C1/[C@H]2O[C@@H]2[C@@H](O)[C@H]2[C@H]1CCn1c(=O)n(-c3ccccc3)c(=O)n12)c1cn([C@H](CO)Cc2ccccc2)nn1", "activity, negative = inhibition": "-8.19% [at 11.4 µM] (inactive) and 10.1% [at 11.4 µM] (inactive)"},
      {"compound": "Cc1sc(=NC(=O)c2ccco2)n(C)c1-c1ccc(F)cc1", "AC50": "inactive"},
      {"compound": "CCc1ccc(N(C(=O)c2csnn2)C(C(=O)NCc2ccccc2)c2ccco2)cc1", "note": "(stereo unspecified)", "AC50": "inactive"},
      {"compound": "COC(=O)C1=C(C)NC(C)=C([N+](=O)[O-])[C@@H]1c1ccccc1C(F)(F)F", "AC50": "6310 nM (active)"},
      {"compound": "NC(N)=NC(N)=Nc1c(F)c(F)c(F)c(F)c1F", "activity, negative = inhibition": "13.6% [at 11.4 µM] (inactive)"},
      {"compound": "CN(C)N1C(N)=C(C#N)C(c2cccnc2)C2=C1CC(C)(C)CC2=O", "note": "(stereo unspecified)", "AC50": "inactive"},
      {"compound": "O=C(NNC(=O)c1cccnc1)Nc1cccc2ccccc12", "AC50": "inactive"},
      {"compound": "CCOC(=O)CC(NC(=O)c1ccc(C)cc1)c1ccc(C)cc1", "note": "(stereo unspecified)", "AC50": "inactive"},
      {"compound": "COc1ccccc1N1CCN(c2nc(-c3ccccc3)cc(C(F)(F)F)n2)CC1", "AC50": "inactive"},
      {"compound": "CCC[C@H](Sc1nc(N)nc2nc[nH]c12)C(=O)O", "activity, negative = inhibition": "1.31% [at 11.4 µM] (inactive)"},
      {"compound": "Cc1ccc(S(=O)(=O)c2c(C)nn(C(C)(C)C)c2OC(=O)c2cccs2)cc1", "AC50": "inactive"},
      {"compound": "COc1ccc(/C(C)=N/NC(=O)c2ccc(N(C)C)cc2)cc1", "AC50": "inactive"},
      {"compound": "CC(NC(=O)CCSc1nc(-c2ccc3c(c2)OCO3)cc(C(F)(F)F)n1)c1ccccc1", "note": "(stereo unspecified)", "AC50": "1000 nM (active)"},
      {"compound": "COc1ccccc1N/C(=N/S(=O)(=O)c1ccc(C)cc1)c1ccc(Cl)cc1", "AC50": "inactive"},
      {"compound": "CN(C)c1ncc2nc(-c3ccc(Cl)cc3)c(=O)n(Cc3cccs3)c2n1", "AC50": "inactive"},
      {"compound": "CS(=O)(=O)N1N=C(c2ccc(Br)cc2)CC1c1ccc2c(c1)OCO2", "note": "(stereo unspecified)", "AC50": "631 nM (active)"}
    ]}
  ]
}
